Assay outcomes: PubChem, National Center for Advancing Translational Sciences (NCATS)
Shown are actives, neighbours in structure and some others; about 7.1% of the full set was active somewhere.
MCF10A rereplic – DNA re-replication induction in MCF 10a cells. Potency, µM (titrated, usually from 46.1 µM), for inactives: at the highest dose activity, positive = re-replication, most hits filed as activators. AID 624296. 350,000 tested, 2.9% active. MCF 10A DNA re-replication, Hoechst nuclear intensity, 48 h; note: % of control where 0% means no effect; nearly all actives have a fitted effect of over 50% in size
ELG1 DNA repair – inhibitors of ELG1-dependent DNA repair in HEK293T cells; HEK293T ELG1-luciferase reporter, luminescence, 16 h; DNA damage induced by 5-fluorouridine; Potency, µM (highest dose often 46.1 µM), for inactives: at the top dose activity change, negative = inhibition, most hits filed as inhibitors; 330,000 tested, 2.3% active; note: % is set by controls: 0 for no effect and ±100 for the full control effect; nearly all actives have a fitted effect of over 55% in size
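Quantitative HTS, concentration-response format. 2,000 cells/well co-treated with 5-fluorouridine and compound, 16 hr in 5% CO2 at 37 °C; ONE-Glo luminescence read after 30 min.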
AT treatment – potential ataxia-telangiectasia treatment | F2112 A-T fibroblasts, KAP-1 phosphorylation AlphaLISA; neocarzinostatin DNA damage 30 min before lysis | Potency, µM (titrated, usually from 57.5 µM), inactives show top-dose activation, most hits filed as activators | 320,000 tested, 0.19% active; note: % of control where 0% means no effect; nearly all actives have a fitted effect of over 45% in size
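hTERT-immortalized A-T patient fibroblasts (F2112), 500 cells/well in OPTI-MEM, 1% FBS, got compounds for 60 min, then NCS for 30 min at 37C. Lysates were then assayed for phospho-KAP-1 by AlphaLISA (anti-pKAP1 donor, anti-KAP1 acceptor beads), 6 hr at 25C.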
SW480 rereplic – inducers of DNA re-replication in SW480 colon cancer cells | Potency, µM (titrated, usually from 46.1 µM), inactives show at the top dose re-replication activation, usual class: activators | SW480 DNA re-replication, Hoechst DNA content imaging, 48 h | 340,000 tested, 1.8% active | AID 624297; note: % of control where 0% means no effect; nearly all actives have a fitted effect of over 55% in size
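250 cells/well; 23 nL cpd via pin tool; 48 hr, 37 C, 5% CO2; Hoechst 40 min; imager read of total nuclear intensity, ex 405/em 500-530 nm.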
p53 reactivation – restores transcriptional activity of mutant p53 | H1299 p53-A138V BP100-luciferase reporter, luminescence, 24 h | Potency, µM (series often up to 92.2 µM), without a hit: at the top dose activity change, positive = activation, hits mostly activators | 320,000 tested, 0.063% active; note: % of control where 0% means no effect; nearly all actives have a fitted effect of over 45% in size
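p53-null H1299 cells stably carrying temperature-sensitive p53-A138V and a BP100-luciferase reporter were pinned with compounds (4-point, 1:5 series) and held 24 hrs at 37 deg C. Luminescence was read 10 min after detection reagent.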
ELG1 genotox – induces genotoxicity in HEK293T cells with luciferase-tagged ELG1; Potency, µM (highest dose often 46 µM), for the others: at the top dose activity change, positive = activation, usual class: activators; HEK293T ELG1-luciferase reporter, luminescence, 16 h; AID 504466; 330,000 tested, 1.3% active; note: % of control where 0% means no effect; nearly all actives have a fitted effect of over 60% in size
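After overnight (16 hr) compound treatment at 37 °C, ELG1-luciferase HEK293T cells were lysed with ONE-Glo; luminescence quantified 30 min later at room temperature.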
Active calls of the source: *; u = inconclusive; x = no result given. Calls come from the whole dose curve; as a rule, active = well fitted curve in the direction sought with a large enough effect; inconclusive = small, poorly fitted or top-dose-only effect, or another doubt; inactive = no such curve, though single readings can be large; an effect the other way counts as inactive or inconclusive. Potency is the fitted concentration of half-maximal effect.

SMILES	MCF10A rereplic	ELG1 DNA repair	AT treatment	SW480 rereplic	p53 reactivation	ELG1 genotox
S=C(Nc1ccc(Oc2ccccc2)cc1)NC1CCCCCC1	15µM*	-27%	5%	2%	14%	-5%
N#CCCCC1(CCCC#N)OCCO1	-2%	x	x	-6%	x	x
O=C(Nc1ccc(Cl)cn1)c1cccc(F)c1	13µM*	u	7%	10µM*	u	u
CCOC(=O)c1ccc(Oc2cc(C)nc(SC)n2)cc1	1.8µM*	0%	-9%	6.5µM*	-8%	1%
O=C(O)c1ccccc1C(=O)Nc1cc(-c2ccccc2)[nH]n1	1%	19%	2%	-1%	-6%	2%
COc1cccc(CN(C)C(=O)c2cc(S(=O)(=O)N3CCCC3)ccc2C)c1OC	14%	u	7%	0%	-2%	-4%
Cc1nc(SCC(=O)NCC2CCCO2)c2c3c(sc2n1)CCC3 (stereo unspecified)	-1%	u	4%	-3%	0%	-3%
Cc1c(C(=O)OCc2nnc(-c3ccccc3)o2)oc2ccccc12	-3%	-6%	3%	-6%	2%	0%
CC(=O)c1ccc2c3c(cc(C)c2c1)CCCC3	21µM*	x	x	1%	x	x
Cc1ccccc1COc1ccc(-c2nnn(CC(=O)O)n2)cc1	-4%	14%	1%	-5%	25%	3%
COc1ccc(CCNC(=O)c2nn(C)c3c2CS(=O)(=O)c2ccccc2-3)cc1OC	u	-6%	2%	23µM*	-4%	-3%
COc1ccccc1NC(=S)N1CCC(c2nc3cc(C)c(C)cc3[nH]2)CC1	-4%	-1%	7%	-4%	3%	6%
Cc1ccn2cc(C(=O)Nc3nnc(C)s3)nc2c1	u	u	2%	-2%	u	u
COc1ccc(-c2cc(C(=O)Nc3cc(S(N)(=O)=O)ccc3C)c3ccccc3n2)cc1OC	7%	x	x	-19%	x	x
Cc1cccc(NC(=O)NC2CCCc3ccccc32)c1 (stereo unspecified)	u	1%	9%	13%	0%	-3%
COc1ccc(-c2cc(=O)c3ccccc3[nH]2)cc1	-2%	2%	-2%	-10%	5%	4%
CN(C)C(=O)CSc1cccc2cccnc12	u	u	2%	5.2µM*	-8%	u
CCCN1CCN(CCCNC(=S)Nc2ccc3nc(N4CCN(CC)CC4)cc(C)c3c2)CC1	16%	u	-6%	3%	8%	9%
COc1ccc(CNC(=O)Cn2cnc3c(OCc4ccccc4)ncnc32)cc1	1%	14%	24%	27%	6%	1%
CCOc1ccc(C(=O)C2CCN(CC(=O)Nc3ccccc3N3CCOCC3)CC2)cc1	7.3µM*	21µM*	-4%	u	1%	2%
CCn1c(SCc2ccccc2Cl)nc2ccccc21	u	u	7%	10%	14%	14%
Cc1ccc2nc3c(cc(C(N)=S)c(=N)n3CCCOC(C)C)c(=O)n2c1	u	u	12%	-2%	-1%	-5%
O=C(COc1ccccc1Cl)Nc1ccc2c(c1)OCCO2	-6%	u	1%	-10%	26%	4.1µM*
Cc1nnc(N2C(=O)c3cccc4c([N+](=O)[O-])ccc(c34)C2=O)s1	23µM*	u	-1%	u	-20%	-28%
